Rows were chosen to be rich in hits. Some 2.3% of all compounds tested hit in one or more screens of this group.
uPA surface inh – qHTS for Inhibitors of Cell Surface uPA Generation; 0.31% of 330,000 active; cell surface uPA generation assay, qHTS; Potency, µM (top dose mostly 38.3 µM), inactives show at the highest dose activity change, negative = inhibition, actives largely listed as inhibitors; active = well fitted inhibition curve with a large enough effect; inconclusive = small, poorly fitted or top-dose-only effect; inactive = no such curve, though single readings can be large or run the other way; tested in mouse RAW 264.7 cells; note: % is set by controls: 0 for no effect and ±100 for the full control effect; nearly all actives have a fitted effect of over 55% in size
Chronic BCR inh – qHTS Assay to Find Inhibitors of Chronic Active B-Cell Receptor Signaling. ABC-DLBCL IkBa-CBG/CBR reporter, luminescence ratio, 4 h. Potency, µM (doses to about 46.1 µM), without a hit: at the top dose activity change, negative = inhibition, usual class: inhibitors. 0.05% of 340,000 active; active = well fitted inhibition curve with a large enough effect in the signal ratio, with a control signal flat, not every such curve was filed as active; inconclusive = small, poorly fitted or top-dose-only effect, or effect the other way, or a change in a side signal; the % refers to the signal ratio;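 note: plate controls were basal doxycycline-induced cells for no effect and cells given 10 µM MG132 for full effect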
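Compounds up to 46 uM were incubated four hours with TMD8 cells whose green CBG68 luciferase is fused to IkappaBalpha; red CBR luminescence normalised the signal, and concentration-effect curves were fitted to fusion, red and ratio data.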
FUS yeast rescue – qHTS for Suppressors of FUS Proteinopathy: Primary screen using FUS-linked yeast assay. 0.24% of 390,000 active. Potency, µM (top dose mostly 76.6 µM), hits mostly activators. S. cerevisiae FUS-expressing, growth rescue, OD600, 24 h;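 note: plate controls were DMSO vehicle for no effect and reference control for full effect; nearly all actives have a fitted effect of over 55% in size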
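Yeast expressing FUS under galactose induction, OD 0.005 in 2% galactose medium; compounds in a dilution series, 24 h at 30C. Growth rescue by absorbance at 600 nm; CP55940 positive control, DMSO negative.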
Abeta rescue – qHTS for compounds that reverse cellular toxicity of Amyloid beta (A-beta) peptide in yeast: Primary Screen; yeast expressing A-beta42, growth rescue, OD600, 48 h; response scale: 0% DMSO, 100% iron-clioquinol control; Potency, µM (highest dose often 46.1 µM), usual class: activators; 0.063% of 410,000 active; AID 1347071, 2019; note: nearly all actives have a fitted effect of over 55% in size
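Growth rescue measured by 600 nm absorbance after 48 h yeast culture at 30 C with compound. Values normalized between DMSO and an equimolar ferric chloride plus clioquinol control.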
TDP-43 yeast inh – qHTS of TDP-43 Inhibitors; TDP-43 expressing yeast growth rescue, BacTiter-Glo, 24 h; Potency, µM (series often up to 46.1 µM), inactives show top-dose growth rescue (activation), actives largely listed as activators; 1.8% of 410,000 active; note: % of control where 0% means no effect; nearly all actives have a fitted effect of over 50% in size
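Yeast expressing TDP-43 (pregrown in raffinose, seeded at OD600=0.02 in galactose medium) exposed to compounds 24 hr at 30 deg C. Growth read by BacTiter-Glo luminescence; rescue of toxicity appears as increased signal.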
aSyn rescue – qHTS of alpha-syn Inhibitors. AID 652106, 2013. Potency, µM (highest dose often 46.1 µM), without a hit: at the top dose growth rescue (activation), most hits filed as activators. 0.14% of 370,000 active. Yeast expressing alpha-synuclein, growth rescue, BacTiter-Glo, 24 h; note: % of control where 0% means no effect; nearly all actives have a fitted effect of over 65% in size
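Readout is rescue of growth in alpha-synuclein-expressing yeast, so inhibitors of toxicity appear as activators. Growth after 24 hr at 30 deg C in galactose medium is quantified by luminescence.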
* hit, by the source's call; i = inactive; ? = inconclusive; nt = no result shown; [ ] = remark or other dose. Unless noted, calls come from the whole dose curve; as a rule, active = well fitted curve in the direction sought with a large enough effect; inconclusive = small, poorly fitted or top-dose-only effect, or another doubt; inactive = no such curve, though single readings can be large; an effect the other way counts as inactive or inconclusive. Potency is the fitted concentration of half-maximal effect.

SMILES | uPA surface inh | Chronic BCR inh | FUS yeast rescue | Abeta rescue | TDP-43 yeast inh | aSyn rescue
O=C1CSC2(C(=O)N(Cc3cccc(C(F)(F)F)c3)c3ccccc32)N1c1ccc(F)c(F)c1 (stereo unspecified) | nt | nt | ? | i | ? | -14%
COc1ccc(C(=O)NC2CCCc3ccccc32)cc1Br (stereo unspecified) | -23% | ? | i | i | 14µM* | 3%
CN1C(=O)CC(c2ccco2)Sc2ccccc21 (stereo unspecified) | nt | -7% | ? | i | 3% | -1%
Oc1ccc(Br)cc1CNc1cccc2cccnc12 | -6% | 1% | i | i | -94% | -83%
O=C(CSc1nnc(-c2ccco2)n1-c1ccc(Cl)cc1)Nc1ccc(S(=O)(=O)Nc2nccs2)cc1 | nt | nt | 25µM* | nt | nt | nt
CCOc1ccccc1NC(=O)CCC(=O)Nc1ccccc1OCC | -1% | ? | i | i | 12% | -3%
CCOc1ccc(-c2nc(N)ncc2-c2ccc(Cl)cc2)c(O)c1 | 10% | -3% | i | i | 22µM* | 3%
O=C(Oc1c(Cl)cc(Cl)c2cccnc12)c1cccc([N+](=O)[O-])c1 | -4% | 21µM* | i | i | 2µM* | ?
O=C(OCc1cn([C@@H]2CN(CC3CCCCC3)[C@@H](c3ccc(Cl)cc3)C[C@H]2O)nn1)c1ccccc1 | nt | nt | i | i | ? | -2%
Cc1ccc(C)c(OC2=NS(=O)(=O)c3ccccc32)c1 | 3% | ? | i | i | 8% | 1%
O=C(O)c1ccc(N2CCN(C(c3ccccc3)c3ccccc3)CC2)c([N+](=O)[O-])c1 | -5% | ? | i | i | 11µM* | -5%
CC(=O)Oc1ccc(-c2nc3cc(Cl)ccc3c(=O)o2)cc1 | -4% | 0% | i | i | 4µM* | 0%
CC(=O)c1ccc(N2CCN(C(=O)c3ccc(Cn4c(=O)[nH]c5ccccc5c4=O)cc3)CC2)cc1 | nt | ? | i | i | -10%[9.22 µM] | nt
Cc1ccc2nc(-c3ccccc3)cc(C(=O)N3CCc4ccccc4C3)c2c1 | ? | ? | ? | i | 10% | 25%
CC(C)NC(=O)C1CC(=O)N(C(C)c2ccccc2)C1 (stereo unspecified) | nt | 13% | i | i | -6% | -1%
COc1ccc(NC(=O)/C(Cl)=C(/Cl)S(=O)(=O)Cc2ccccc2)cn1 | -5% | ? | i | i | 3.2µM* | -36%
O=C(c1ccc(-c2cccc([N+](=O)[O-])c2)o1)N1CCN(c2ccc([N+](=O)[O-])cc2)CC1 | 13% | -2% | i | i | -8% | 1%
Cc1nc2c(C(=O)NCCc3ccc(Cl)cc3)cnn2c(C)c1Cc1c(F)cccc1Cl | nt | 9% | i | i | 10% | nt
CCOc1ccc(C2Nc3c(C)cccc3-c3cc(C)nn32)cc1 (stereo unspecified) | nt | nt | i | ? | 11µM* | nt
CCOC(=O)/C=C/C(=O)OCC(=O)N1CCN(C(=O)c2ccco2)CC1 | 7.9µM* | 13% | nt | i | -4% | 5%
CSc1nnc(NC(=O)c2ccco2)s1 | 1% | ? | i | i | -2% | -10%
COc1ccc(N(C(=O)c2ccco2)S(=O)(=O)c2cc(OC)ccc2OC)cc1 | -3% | -3% | i | i | -1% | 9%
O=C(Nc1sc2c(c1C(=O)Nc1cccc(Cl)c1)CCCC2)c1cccs1 | nt | nt | i | i | 1% | -1%
O=C(Nc1cccc2c1[nH]c(=O)c1ccccc12)C(F)(F)F | nt | nt | i | i | 15% | -6%
Cc1cc(NC(=O)c2ccccc2-c2ccccc2)ccc1Br | -13% | 13% | i | 13µM* | 0% | -13%
SMILES | uPA surface inh | Chronic BCR inh | FUS yeast rescue | Abeta rescue | TDP-43 yeast inh | aSyn rescue
CCNC(=O)N1c2ccc(OC)cc2C(C)=CC1(C)C | -2% | -17% | i | i | 13µM* | -10%
Cc1ccc(N2CCCC2=O)cc1S(=O)(=O)N1CCOCC1 | 2% | ? | i | i | -13% | -4%
CC(=O)OC1CCC2(C)C(COc3ccc4ccc(=O)oc4c3)C(C)(O)CCC2C1(C)C (stereo unspecified) | -6% | -14% | ? | i | 18% | 12%
O=C(COC(=O)c1cc(=O)c2ccccc2o1)NCC1CCCCC1 | -1% | -8% | i | i | 4% | -1%
O=C1NCCC/C1=N\Nc1ccc(Br)cc1 | -2% | ? | i | i | 0% | 24%
CCOC(=O)Nc1ccc2nc(Sc3ccc(Cl)cc3)sc2c1 | 1.6µM* | ? | i | i | -8% | -4%

Compound activity (PubChem BioAssay)
